The source of these data is the supplement of paper PMC8728848.

What all share (assay): glycan array binding signal (z-score within array); higher = stronger binding
What all share (settings): glycan notation: IUPAC condensed, linker removed

Test [1] deals with Fuc(a1-2)Gal(b1-4)[Fuc(a1-3)]GlcNAc. Put shortly: (§1)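 From the Consortium for Functional Glycomics database, 3228 arrays were curated, keeping only those whose protein sequence was available. Binding is given as a within-array Z-score averaged across arrays sharing a protein sequence and across linkers. Negative Z-scores can be read as non-binding.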
Test [2] concerns the target Fuc(a1-2)[Gal(a1-4)]Gal(b1-4)GalNAc. Put shortly: as §1
Another test has as its target Gal(a1-2)Gal. Put shortly:
as §1

A further test has as its target Gal(a1-3)Gal(b1-3)GlcNAc. Put shortly: as §1
For the next test, the target named is Gal(a1-4)GlcNAc. Put shortly:
as §1

In test [3] the target is Gal(b1-3)[Neu5Ac(a2-6)]GlcNAc. Put shortly:
as §1

The target of test [4] is Gal(b1-4)GlcNAc(b1-2)Man(a1-3)[Gal(b1-4)GlcNAc(b1-2)Man(a1-6)]Man(b1-4)GlcNAc(b1-4)GlcNAc. Put shortly:
as §1

For test [5], the target named is Gal(b1-4)GlcNAc(b1-6)[Gal(b1-3)]GalNAc. Put shortly: as §1
The next test concerns the target Gal3S(b1-4)GlcNAc6S. Put shortly:
as §1

The target of another test is Gal3S6S(b1-4)GlcNAc. Put shortly: as §1
Another test addresses Gal3S6S(b1-4)GlcNAc6S. Put shortly: as §1
The next test addresses Gal4S6S(b1-4)GlcNAc. Put shortly:
as §1

For a further test, the target named is Gal6S(b1-4)Glc. Put shortly:
as §1

The target in test [6] is Man(a1-2)Man(a1-3)[Man(a1-6)]Man(a1-6)[Man(a1-2)Man(a1-3)]Man(b1-4)GlcNAc(b1-4)GlcNAc. Put shortly:
as §1

For test [7], the target named is Neu5Ac(a2-3)Gal(b1-3)[Fuc(a1-4)]GlcNAc. Put shortly:
as §1

A further test concerns the target Neu5Ac(a2-3)Gal(b1-4)Glc. Put shortly: as §1
The target of test [8] is Neu5Ac(a2-6)Gal(b1-4)GlcNAc(b1-3)Gal(b1-4)GlcNAc. Put shortly:
as §1

The target in test [9] is Neu5Ac(a2-8)Neu5Ac(a2-3)Gal(b1-4)Glc. Put shortly: as §1
The target of test [10] is Neu5Ac9Ac(a2-6)Gal(b1-4)GlcNAc. Put shortly: as §1
Test [11] deals with Neu5Gc(a2-3)Gal(b1-3)GlcNAc. Put shortly: as §1

The full list was thinned out, with the strongest signals kept by preference.

B1: Siglec 6 (Homo sapiens), O43699 (protein)
chain: MLPLLLPLLWAGALAQERRFQLEGPESLTVQEGLCVLVPCRLPTTLPASYYGYGYWFLEGADVPVATNDPDEEVQEETRGRFHLLWDPRRKNCSLSIRDARRRDNAAYFFRLKSKWMKYGYTSSKLSVRVMALTHRPNISIPGTLESGHPSNLTCSVPWVCEQGTPPIFSWMSAAPTSLGPRTTQSSVLTITPRPQDHSTNLTCQVTFPGAGVTMERTIQLNVSYAPQKVAISIFQGNSAAFKILQNTSSLPVLEGQALRLLCDADGNPPAHLSWFQGFPALNATPISNTGVLELPQVGSAEEGDFTCRAQHPLGSLQISLSLFVHWKPEGRAGGVLGAVWGASITTLVFLCVCFIFRVKTRRKKAAQPVQNTDDVNPVMVSGSRGHQHQFQTGIVSDHPAEAGPISEDEQELHYAVLHFHKVQPQEPKVTDTEYSEIKIHK
As to B1, the “glycan array binding signal (z-score)” value is -0.259 in test [1]; 1.21 in test [2]; -0.328 with Gal(a1-2)Gal; -0.366 in the test with Gal(a1-3)Gal(b1-3)GlcNAc; -0.074 with Gal(a1-4)GlcNAc; -0.381 in test [3]. Moreover, the “glycan array binding signal (z-score)” value was -0.29 in test [4]; -0.521 in test [5]; 3.66 with Gal3S(b1-4)GlcNAc6S; 5.12 with Gal3S6S(b1-4)GlcNAc; 6.44 with Gal3S6S(b1-4)GlcNAc6S; 3 with Gal4S6S(b1-4)GlcNAc. In addition, the “glycan array binding signal (z-score)” value was 0.086 in the test with Gal6S(b1-4)Glc; -0.209 in test [6]; -0.566 in test [7]; -0.332 with Neu5Ac(a2-3)Gal(b1-4)Glc; -0.476 in test [8]; -0.16 in test [9]. For the same molecule, the entries for the “glycan array binding signal (z-score)” value in [10] and in test [11] were -0.211 and -0.386, respectively.
